Inconclusive results are not listed. The source made the active and inactive calls.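 How the source made its calls, unless noted: active means inhibition above the screen-wide mean plus 3 SD, about 51%; inactive means the rest.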

The record followed here is PubChem BioAssay.

Assay [1] is described as follows: yeast TOR pathway RPL19A-GFP modulators, primary screen, cell-based, S. cerevisiae, multiplex flow cytometry (AID 1862; in the data active means percent of DMSO control GFP below about 86%;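 further: lower values mimic rapamycin by blocking the RPL19A rise seen in DMSO cells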). As to conditions: S. cerevisiae RPL19A-GFP strain, flow cytometry fluorescence, 3 h; at 10 µM; stronger effect = lower value.
Assay [2] is described as follows: modulators of MEP2-GFP levels in yeast, primary screen, S. cerevisiae, multiplex flow cytometry (AID 1867;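 active means GFP response, as percent of the DMSO control, above the screen-wide mean plus 3 SD, about 139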;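 further: median GFP channel fluorescence of barcode-gated MEP2-GFP cells measured by flow cytometry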). As to conditions: S. cerevisiae MEP2-GFP strain, 3 h, at 10 µM, stronger effect = higher value, 100% means same as DMSO wells.
A short description of assay [3]: modulators of CIT2-GFP expression in yeast, primary screen, S. cerevisiae, GFP fusion, multiplex flow cytometry (AID 1870;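 active means percent response above a set limit, the screen-wide mean plus 3 SD, cut at about 130% in these data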;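 further: barcoded CIT2-GFP strain pooled with four other GFP strains with rapamycin as positive control; median GFP fluorescence per well over plate mean of DMSO wells so 100% = DMSO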). The following applies: 3 h, at 10 µM, stronger effect = higher value. On the technique in general: Flow cytometry measures light scatter and fluorescence of single cells or particles in a stream.
Assay [4] in a line: modulators of LAP4-GFP expression in yeast, primary screen, S. cerevisiae, multiplex flow cytometry (AID 1873;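 active means GFP signal, as percent of the solvent control, above the screen mean plus 3 SD, about 149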). As to conditions: 3 h, at 10 µM, stronger effect = higher value.
Assay [5] is described as follows: modulators of AGP1-GFP expression in yeast TOR pathway, primary screen, cell-based, multiplex flow cytometry, S. cerevisiae (AID 1887;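 active means GFP signal above the screen-wide mean plus 3 SD, that is over about 124.5% of the solvent control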;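 further: AGP1-GFP fusion strain of S. cerevisiae within a five-strain barcoded multiplex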). The following applies: 3 h, at 10 µM, stronger effect = higher value.
Assay [6] can be described thus: inhibitors of CD8+ T cell-vesicle binding, pilot screen, LFA-1/ICAM-1 modulator project, MLPCN validation set, flow cytometry (AID 2523;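 active means response below a set limit, under 55% cells CD8-positive and vesicle-bound, and CD8 cells' 90th-percentile brightness under 279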;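 on vesicle binding response: mean PE anti-B7-1 fluorescence of CD8+ cells relative to row control; 100% = QL9-loaded vesicles with DMSO vehicle in the same plate row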). The following applies: 2C mouse CD8+ T cells, at 7 µM, stronger effect = lower value; double positive events: measured here: CD8+/vesicle+ event percentage.
Assay [7] has as its target Integrin beta-1 (Homo sapiens) + Integrin alpha-4 (Homo sapiens) (UniProt P13612+P05556). The experiment in a line: inhibition of HUTS-21 binding to VLA-4, pilot screen, VLA-4 allosteric modulator project, U937 cells, HUTS-21 mAb, flow cytometry, validation set (AID 2674;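 active means inhibition above 50%, about 3 SD of the validation set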;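 further: antibody binding induced by the VLA-4 ligand LDV present at three times its Kd; 0% = LDV ligand with antibody and no compound and 100% = antibody without LDV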). As to conditions: HUTS-21 LIBS mAb binding, at 6.7 µM, stronger effect = higher value, binding induced by LDV ligand.

A short description of assay [8]: superoxide lowering in aged yeast cells, pilot screen, validation compound set (AID 2706;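 active means superoxide response below 65% of plate, a cut near 3 SD across the whole screen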;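 further: yeast exposed to compound for one week at 30 degrees C before staining; 100% = mean of all compound wells on the same plate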). The following applies: S. cerevisiae aging, superoxide DHE fluorescence; at 10 µM; stronger effect = lower value.
In assay [9] the target is Beta-adrenergic receptor kinase 1 (Homo sapiens) (UniProt P25098). The assay can be described thus: GRK2 binders displacing RNA aptamer, biochemical, validation, human GRK2, bead flow cytometry (AID 488806;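 active means aptamer binding inhibition above 30%, about 3 SD of noise from non-fluorescent compounds; inactive means inhibition at or below 30%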). As to conditions: bead-bound GRK2, FAM-aptamer displacement, at 10 µM, stronger effect = higher value.
Chain of Beta-adrenergic receptor kinase 1 (Homo sapiens) (P25098 whole entry, looked up): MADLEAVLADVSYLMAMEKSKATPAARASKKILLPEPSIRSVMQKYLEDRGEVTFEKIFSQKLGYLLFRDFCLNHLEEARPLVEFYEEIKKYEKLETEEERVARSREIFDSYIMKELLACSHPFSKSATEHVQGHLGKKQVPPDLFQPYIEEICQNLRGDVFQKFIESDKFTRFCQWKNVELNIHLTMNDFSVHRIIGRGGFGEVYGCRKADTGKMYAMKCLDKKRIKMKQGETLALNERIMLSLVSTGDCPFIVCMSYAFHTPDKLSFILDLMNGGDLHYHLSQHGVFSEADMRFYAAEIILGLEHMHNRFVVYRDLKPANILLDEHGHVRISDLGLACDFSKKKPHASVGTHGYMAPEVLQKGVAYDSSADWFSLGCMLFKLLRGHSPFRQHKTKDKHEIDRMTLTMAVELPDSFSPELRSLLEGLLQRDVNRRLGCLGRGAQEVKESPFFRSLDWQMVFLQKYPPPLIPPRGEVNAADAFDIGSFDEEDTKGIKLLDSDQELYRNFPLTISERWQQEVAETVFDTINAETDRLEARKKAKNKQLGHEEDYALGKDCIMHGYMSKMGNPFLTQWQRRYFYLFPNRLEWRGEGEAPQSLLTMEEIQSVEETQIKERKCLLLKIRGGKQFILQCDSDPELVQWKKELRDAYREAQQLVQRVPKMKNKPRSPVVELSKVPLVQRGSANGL
For assay [10], the target named is Beta-2 adrenergic receptor (Homo sapiens) (UniProt P07550). The experiment in a line: beta2AR agonists driving receptor internalization, pilot screen, cell-based, FAP fluorogen, flow cytometry, validation set (AID 504459;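 active means percent response above 42, roughly 3 SD of non-fluorescent test compounds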;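 further: agonist-driven loss of surface beta2AR via internalization measured by FAP dye flow cytometry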). As to conditions: Am2.2-beta2AR cells, FAP surface receptor flow cytometry; at 10 µM; stronger effect = higher value.
Chain of Beta-2 adrenergic receptor (Homo sapiens) (P07550 whole entry, looked up): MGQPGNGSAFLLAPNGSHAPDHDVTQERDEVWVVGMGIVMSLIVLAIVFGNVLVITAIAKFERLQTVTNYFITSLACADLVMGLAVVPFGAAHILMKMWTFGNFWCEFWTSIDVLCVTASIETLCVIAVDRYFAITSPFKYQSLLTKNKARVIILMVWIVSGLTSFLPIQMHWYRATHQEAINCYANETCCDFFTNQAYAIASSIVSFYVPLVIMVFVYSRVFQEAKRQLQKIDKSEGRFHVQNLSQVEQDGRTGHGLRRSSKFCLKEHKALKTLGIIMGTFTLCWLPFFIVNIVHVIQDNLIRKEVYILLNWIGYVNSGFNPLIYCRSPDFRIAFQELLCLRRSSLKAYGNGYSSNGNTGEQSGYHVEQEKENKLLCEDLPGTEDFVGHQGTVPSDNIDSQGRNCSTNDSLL
Assay [11] addresses AP-2 complex subunit beta (Homo sapiens) (UniProt P63010). The experiment in a line: inhibitors of arrestin peptide binding to AP2, pilot screen, biochemical, validation set, GST-AP2 beads, flow cytometry (AID 504541;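 active means inhibition above 54%, about 3 SD of non-fluorescent compounds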;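 further: AP2 carries R879A mutation and is captured from E. coli lysate; bead-bound FITC arrestin peptide fluorescence measuring arrestin peptide binding to AP2; 0% = DMSO wells and 100% = excess unlabeled arrestin peptide control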). The following applies: FITC arrestin peptide, at 10 µM, stronger effect = higher value, AP2 beta2 appendage fragment, R879A mutant.
A short description of assay [12]: yeast V-ATPase proton transport modulators, S. cerevisiae, pHLuorin, HTS validation (AID 504600; in the data active means response above about 15%;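 further: plate controls were DMSO for no effect and reference compound for full effect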). As to conditions: S. cerevisiae pHLuorin cytosolic pH, at 10 µM, stronger effect = higher value.
In assay [13] the test system is anti-desmoglein-3 scFv antibody binding to human DSG3. The assay can be described thus: inhibitors of anti-DSG3 scFv binding to DSG3, pilot screen, biochemical, validation compound set, bead-based, flow cytometry (AID 588368;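 active means binding below the plate cutoff, the plate median minus 3 SD, with a reading above zero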;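 further: signal is the median channel fluorescence of bead-bound GFP antibody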). The following applies: Protein G beads, DSG3-Fc, scFv-GFP binding, at 10 µM, stronger effect = lower value.
A short description of assay [14]: inhibitors of fungal efflux pumps CDR1, CDR2, MDR1, pilot screen, validation compound set, multiplex, phenotypic (AID 588506;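 active means efflux inhibition above 0.42, the validation set average plus 4 SD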;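 further: Nile Red retained in cells so higher fluorescence means more efflux inhibition; 0 = negative control wells and 1 = enniatin B 25 µM full block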). The following applies: S. cerevisiae pump-expressing triplex, Nile Red efflux flow cytometry; at 10 µM; stronger effect = higher value; the pumps come from Candida albicans.
Assay [15] concerns the target ATP-binding cassette sub-family B member 6 (Homo sapiens) (UniProt Q9NP58). The experiment in a line: ABCB6 transporter inhibitors, pilot screen, K562-ABCB6 cells, flow cytometry, validation set (AID 588550).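 Further: 0% = DMSO wells and 100% = benzethonium chloride 70 µM positive control.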 The following applies: K562-ABCB6 porphyrin accumulation, 1 h, at 10 µM, stronger effect = higher value.
Assay [16] in a line: promoters of myeloid differentiation in arrested cells, primary screen, cell-based, GFP/MAC1 double positive, flow cytometry, validation set (AID 588685;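 active means differentiation response of at least 50%, scaled between solvent and reference control, from cells with both markers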;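 further: compound exposure lasts four days before antibody staining and flow analysis; 0% = DMSO wells and 100% = 5 µM fulvestrant positive control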). As to conditions: ER-HoxA9 marrow cells, stronger effect = higher value, normalized: vehicle 0, fulvestrant 100.

Chain of Integrin beta-1 (Homo sapiens) + Integrin alpha-4 (Homo sapiens) (P05556 whole entry, looked up): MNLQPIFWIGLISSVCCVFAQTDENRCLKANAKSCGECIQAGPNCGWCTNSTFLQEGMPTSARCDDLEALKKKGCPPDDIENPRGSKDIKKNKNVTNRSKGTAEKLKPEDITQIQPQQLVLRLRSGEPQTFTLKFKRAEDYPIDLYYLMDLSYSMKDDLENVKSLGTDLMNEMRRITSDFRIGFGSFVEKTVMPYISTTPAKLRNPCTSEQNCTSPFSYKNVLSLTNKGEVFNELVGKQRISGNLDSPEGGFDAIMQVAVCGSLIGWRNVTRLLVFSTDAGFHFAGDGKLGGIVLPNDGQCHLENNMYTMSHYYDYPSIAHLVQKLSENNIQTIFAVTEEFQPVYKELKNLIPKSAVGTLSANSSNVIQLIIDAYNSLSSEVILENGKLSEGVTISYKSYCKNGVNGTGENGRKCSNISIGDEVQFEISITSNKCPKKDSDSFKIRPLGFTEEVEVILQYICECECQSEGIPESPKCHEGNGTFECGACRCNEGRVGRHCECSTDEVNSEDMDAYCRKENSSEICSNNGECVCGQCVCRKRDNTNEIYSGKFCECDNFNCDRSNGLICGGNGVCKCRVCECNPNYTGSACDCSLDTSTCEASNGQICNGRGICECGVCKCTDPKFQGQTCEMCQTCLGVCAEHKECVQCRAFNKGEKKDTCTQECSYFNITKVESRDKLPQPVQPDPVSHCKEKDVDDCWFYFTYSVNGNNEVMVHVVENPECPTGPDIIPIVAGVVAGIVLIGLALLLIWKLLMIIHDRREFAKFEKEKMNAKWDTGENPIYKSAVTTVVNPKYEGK
Chain of Integrin beta-1 (Homo sapiens) + Integrin alpha-4 (Homo sapiens) (P13612 whole entry, looked up): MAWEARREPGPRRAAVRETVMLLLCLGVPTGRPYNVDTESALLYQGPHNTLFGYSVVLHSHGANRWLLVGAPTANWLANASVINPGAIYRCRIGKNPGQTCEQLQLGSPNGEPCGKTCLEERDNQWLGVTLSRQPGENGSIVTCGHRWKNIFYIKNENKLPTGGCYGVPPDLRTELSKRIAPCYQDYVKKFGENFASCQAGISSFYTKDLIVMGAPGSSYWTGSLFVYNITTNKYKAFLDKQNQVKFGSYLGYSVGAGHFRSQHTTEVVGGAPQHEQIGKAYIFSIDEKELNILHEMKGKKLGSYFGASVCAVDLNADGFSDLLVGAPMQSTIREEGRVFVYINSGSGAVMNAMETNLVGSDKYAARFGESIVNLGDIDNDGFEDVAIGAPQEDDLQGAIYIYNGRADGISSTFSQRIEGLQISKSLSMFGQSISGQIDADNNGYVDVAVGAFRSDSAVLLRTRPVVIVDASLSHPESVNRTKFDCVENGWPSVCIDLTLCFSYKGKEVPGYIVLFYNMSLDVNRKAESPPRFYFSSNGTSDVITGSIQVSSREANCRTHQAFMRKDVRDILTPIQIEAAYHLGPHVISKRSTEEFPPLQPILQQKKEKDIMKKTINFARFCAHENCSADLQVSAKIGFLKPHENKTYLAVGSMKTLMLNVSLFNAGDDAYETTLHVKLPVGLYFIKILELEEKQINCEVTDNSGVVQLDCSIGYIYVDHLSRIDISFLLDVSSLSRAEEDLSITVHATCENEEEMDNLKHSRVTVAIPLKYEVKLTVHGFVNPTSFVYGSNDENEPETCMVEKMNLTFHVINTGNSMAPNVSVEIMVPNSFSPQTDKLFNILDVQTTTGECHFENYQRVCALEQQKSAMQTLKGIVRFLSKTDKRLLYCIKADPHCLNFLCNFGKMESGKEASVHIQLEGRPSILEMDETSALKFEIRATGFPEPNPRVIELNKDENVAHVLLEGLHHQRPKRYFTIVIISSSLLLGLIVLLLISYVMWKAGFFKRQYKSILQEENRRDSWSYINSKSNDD
Chain of ATP-binding cassette sub-family B member 6 (Homo sapiens) (Q9NP58 whole entry, looked up): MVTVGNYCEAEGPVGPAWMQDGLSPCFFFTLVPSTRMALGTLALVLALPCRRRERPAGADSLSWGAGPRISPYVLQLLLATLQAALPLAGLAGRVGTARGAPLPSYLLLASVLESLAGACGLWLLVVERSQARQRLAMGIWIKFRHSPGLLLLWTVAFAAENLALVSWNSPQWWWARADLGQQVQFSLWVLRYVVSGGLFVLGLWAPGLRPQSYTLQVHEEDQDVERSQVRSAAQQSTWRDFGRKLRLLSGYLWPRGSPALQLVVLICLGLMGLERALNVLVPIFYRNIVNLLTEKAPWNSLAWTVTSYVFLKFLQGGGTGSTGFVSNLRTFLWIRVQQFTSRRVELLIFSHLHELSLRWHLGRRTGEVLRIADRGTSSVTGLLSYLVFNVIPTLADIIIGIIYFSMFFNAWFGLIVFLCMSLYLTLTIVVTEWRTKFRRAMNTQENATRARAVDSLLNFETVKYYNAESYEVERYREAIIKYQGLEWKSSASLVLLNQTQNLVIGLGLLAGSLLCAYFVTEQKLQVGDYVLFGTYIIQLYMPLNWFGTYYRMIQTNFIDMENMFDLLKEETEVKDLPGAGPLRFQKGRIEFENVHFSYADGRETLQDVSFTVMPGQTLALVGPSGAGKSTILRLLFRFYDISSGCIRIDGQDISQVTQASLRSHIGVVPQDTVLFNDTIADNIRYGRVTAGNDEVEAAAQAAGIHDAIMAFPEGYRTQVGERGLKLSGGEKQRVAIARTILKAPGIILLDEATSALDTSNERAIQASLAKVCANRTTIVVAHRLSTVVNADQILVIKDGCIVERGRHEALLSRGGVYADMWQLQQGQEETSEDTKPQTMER
Chain of AP-2 complex subunit beta (Homo sapiens) (P63010 whole entry, looked up, the tested form may be a part, one chain of several): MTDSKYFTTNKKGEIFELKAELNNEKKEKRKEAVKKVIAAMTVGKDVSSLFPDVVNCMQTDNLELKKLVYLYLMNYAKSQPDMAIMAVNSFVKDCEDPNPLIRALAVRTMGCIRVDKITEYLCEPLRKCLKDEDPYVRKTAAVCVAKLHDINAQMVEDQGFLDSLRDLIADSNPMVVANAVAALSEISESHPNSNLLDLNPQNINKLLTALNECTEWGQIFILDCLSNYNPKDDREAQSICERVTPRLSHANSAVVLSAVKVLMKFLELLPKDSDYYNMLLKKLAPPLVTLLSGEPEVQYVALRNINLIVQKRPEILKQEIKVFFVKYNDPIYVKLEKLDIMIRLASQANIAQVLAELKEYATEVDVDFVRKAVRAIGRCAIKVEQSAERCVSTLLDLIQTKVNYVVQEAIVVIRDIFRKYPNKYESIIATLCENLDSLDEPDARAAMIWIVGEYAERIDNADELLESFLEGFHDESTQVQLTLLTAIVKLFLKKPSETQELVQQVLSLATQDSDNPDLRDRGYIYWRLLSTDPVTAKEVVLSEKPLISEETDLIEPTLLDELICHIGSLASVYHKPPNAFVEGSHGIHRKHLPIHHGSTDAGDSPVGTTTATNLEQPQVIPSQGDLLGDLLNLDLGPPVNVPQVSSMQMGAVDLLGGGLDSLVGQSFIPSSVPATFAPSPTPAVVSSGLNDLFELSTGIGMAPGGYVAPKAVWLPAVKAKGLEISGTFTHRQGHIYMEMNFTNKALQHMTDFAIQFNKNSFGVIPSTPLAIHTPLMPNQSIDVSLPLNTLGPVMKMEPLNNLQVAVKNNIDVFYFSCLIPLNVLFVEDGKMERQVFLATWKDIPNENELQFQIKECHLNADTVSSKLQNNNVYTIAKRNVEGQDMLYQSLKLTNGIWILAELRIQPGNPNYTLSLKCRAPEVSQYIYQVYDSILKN

On to `Cc1cc(Cl)cc2c1NC(=O)[C@]21[C@@H]2C(=O)N(Cc3ccccc3)C(=O)[C@@H]2[C@@H]2CCCN21`, for which the percent of DMSO control GFP in assay [1] is 96.2% (inactive). For the same compound, the GFP response vs DMSO in [2] is 95.7% (inactive); in [4] it was 102% (inactive). In addition, the percent response of DMSO control in [3] is 90.5% (inactive). In addition, in [5], the GFP response, % of DMSO was 99.6% (inactive). This compound yielded a double positive events in [6] of 63.7%. Besides, in assay [6], the vesicle binding response was 154% (inactive). Besides, the inhibition (in general, the relative decrease from the control value, in per cent) was -232% (inactive) in assay [7], -2.45% (inactive) in assay [11] and -22% (inactive) in [15]. Moreover, in assay [8], the superoxide response (% of plate) was 95.7% (inactive). For the same compound, the aptamer binding inhibition in assay [9] was 6% (inactive). Further, the response in assay [10] was -4.55% (inactive); in [12], 3.96% (inactive). The binding (% of control) in assay [13] is 104% (inactive). Besides, the efflux inhibition (fraction of control) in [14] was 0.08 (inactive). Further, the differentiation response in assay [16] was -14.8% (inactive).
In the case of `Cc1nc2cc3ccccc3cc2c(=O)[nH]1`, in assay [1], the percent of DMSO control GFP was 102% (inactive). Further, the GFP response vs DMSO in assay [2] was 106% (inactive); in assay [4], 104% (inactive). For the same compound, in [3], the percent response of DMSO control is 101% (inactive). In addition, the GFP response, % of DMSO in [5] is 96.6% (inactive). This compound had a double positive events in assay [6] of 60.4%. The vesicle binding response in assay [6] was 160% (inactive). The figures for the inhibition in assay [7], in assay [11] and in assay [15] were -26.1% (inactive), -19.1% (inactive) and -9% (inactive), respectively. The superoxide response (% of plate) in [8] was 104% (inactive). In assay [9], the aptamer binding inhibition is 6% (inactive). In addition, the response in assay [10] was 9.81% (inactive); in [12], 1.08% (inactive). Also, the binding (% of control) in [13] was 98% (inactive). For the same compound, the efflux inhibition (fraction of control) in [14] is 0.07 (inactive). Moreover, in assay [16], the differentiation response is -2.64% (inactive).
Turning to `Cc1ccc(N2C(=O)c3ccccc3C2=O)cc1C`, the percent of DMSO control GFP in assay [1] is 105% (inactive). Also, the GFP response vs DMSO is 104% (inactive) in assay [2] and 99.1% (inactive) in [4]. The percent response of DMSO control in [3] was 107% (inactive). Further, the GFP response, % of DMSO in assay [5] is 94.8% (inactive). The double positive events in [6] was found to be 63.4%. In addition, in assay [6], the vesicle binding response is 121% (inactive). Besides, the inhibition is 6.95% (inactive) in assay [7], -6.64% (inactive) in [11] and 0% (inactive) in assay [15]. The superoxide response (% of plate) in assay [8] was 99.1% (inactive). Also, in [9], the aptamer binding inhibition is 3% (inactive). For the same compound, the response in assay [10] is -0.69% (inactive); in [12] it was 0.36% (inactive). For the same compound, in assay [13], the binding (% of control) was 101% (inactive). For the same compound, the efflux inhibition (fraction of control) in [14] is 0.24 (inactive). The differentiation response in [16] is -3.11% (inactive).
Take `C[C@]12CC[C@@H]3c4ccc(O)cc4CC[C@H]3[C@@H]1C[C@@H](O)[C@@H]2O[C@@H]1O[C@H](C(=O)O)[C@@H](O)[C@H](O)[C@H]1O`: in [1], the percent of DMSO control GFP is 90.6% (inactive). Further, the figures for the GFP response vs DMSO in [2] and in assay [4] were 113% (inactive) and 77% (inactive), respectively. The percent response of DMSO control in [3] was 108% (inactive). Further, the GFP response, % of DMSO in [5] was 104% (inactive). Also, in assay [6], the double positive events was 61.7%. Besides, the vesicle binding response in assay [6] is 249% (inactive). The inhibition in assay [7] is -10% (inactive); in assay [11], -6.28% (inactive); in assay [15] it was 8% (inactive). The superoxide response (% of plate) in [8] was 109% (inactive). Moreover, in assay [9], the aptamer binding inhibition was 4% (inactive). For the same compound, the response in assay [10] was -7.17% (inactive); in [12], -6.58% (inactive). The binding (% of control) in [13] was 105% (inactive). Moreover, the efflux inhibition (fraction of control) in [14] is 0.12 (inactive). For the same compound, in [16], the differentiation response is -4.91% (inactive).
As for `Nc1ccc(S(N)(=O)=O)cc1N`, the percent of DMSO control GFP in assay [1] is 98.1% (inactive). In addition, the GFP response vs DMSO is 119% (inactive) in assay [2] and 84.7% (inactive) in assay [4]. Moreover, the percent response of DMSO control in assay [3] is 99.2% (inactive). Besides, in [5], the GFP response, % of DMSO is 91.7% (inactive). Besides, the double positive events in assay [6] turned out to be 66.3%. Besides, the vesicle binding response in assay [6] is 202% (inactive). Besides, the inhibition was 3.55% (inactive) in assay [7], 7.24% (inactive) in [11] and 14% (inactive) in assay [15]. Also, the superoxide response (% of plate) in assay [8] is 82.8% (inactive). In addition, the aptamer binding inhibition in [9] was 3% (inactive). Also, the response in assay [10] is 31.7% (inactive); in [12] it was 0.32% (inactive). The binding (% of control) in [13] was 103% (inactive). In addition, the efflux inhibition (fraction of control) in assay [14] is -0.28 (inactive). In assay [16], the differentiation response was 2.46% (inactive).
